From the supplement of paper PMC11732987, “Enantioselective OTUD7B fragment discovery through chemoproteomics screening and high-throughput optimisation” (Communications Chemistry, 2025)

Experiments:
Test in all cases: log2 ratio of Biotin-Ahx-Ub-VS probe labelling (fragment/DMSO); higher = less target engagement (more negative = stronger competition), active = hit call of the paper (q ≤ 0.05, log2 ratio ≤ -1)
Details in all cases: compound concentration: 200 uM; treatment time: 3 h
[1] = target: T1, USP42 (UniProt Q9H9J4)
T1 sequence (whole entry): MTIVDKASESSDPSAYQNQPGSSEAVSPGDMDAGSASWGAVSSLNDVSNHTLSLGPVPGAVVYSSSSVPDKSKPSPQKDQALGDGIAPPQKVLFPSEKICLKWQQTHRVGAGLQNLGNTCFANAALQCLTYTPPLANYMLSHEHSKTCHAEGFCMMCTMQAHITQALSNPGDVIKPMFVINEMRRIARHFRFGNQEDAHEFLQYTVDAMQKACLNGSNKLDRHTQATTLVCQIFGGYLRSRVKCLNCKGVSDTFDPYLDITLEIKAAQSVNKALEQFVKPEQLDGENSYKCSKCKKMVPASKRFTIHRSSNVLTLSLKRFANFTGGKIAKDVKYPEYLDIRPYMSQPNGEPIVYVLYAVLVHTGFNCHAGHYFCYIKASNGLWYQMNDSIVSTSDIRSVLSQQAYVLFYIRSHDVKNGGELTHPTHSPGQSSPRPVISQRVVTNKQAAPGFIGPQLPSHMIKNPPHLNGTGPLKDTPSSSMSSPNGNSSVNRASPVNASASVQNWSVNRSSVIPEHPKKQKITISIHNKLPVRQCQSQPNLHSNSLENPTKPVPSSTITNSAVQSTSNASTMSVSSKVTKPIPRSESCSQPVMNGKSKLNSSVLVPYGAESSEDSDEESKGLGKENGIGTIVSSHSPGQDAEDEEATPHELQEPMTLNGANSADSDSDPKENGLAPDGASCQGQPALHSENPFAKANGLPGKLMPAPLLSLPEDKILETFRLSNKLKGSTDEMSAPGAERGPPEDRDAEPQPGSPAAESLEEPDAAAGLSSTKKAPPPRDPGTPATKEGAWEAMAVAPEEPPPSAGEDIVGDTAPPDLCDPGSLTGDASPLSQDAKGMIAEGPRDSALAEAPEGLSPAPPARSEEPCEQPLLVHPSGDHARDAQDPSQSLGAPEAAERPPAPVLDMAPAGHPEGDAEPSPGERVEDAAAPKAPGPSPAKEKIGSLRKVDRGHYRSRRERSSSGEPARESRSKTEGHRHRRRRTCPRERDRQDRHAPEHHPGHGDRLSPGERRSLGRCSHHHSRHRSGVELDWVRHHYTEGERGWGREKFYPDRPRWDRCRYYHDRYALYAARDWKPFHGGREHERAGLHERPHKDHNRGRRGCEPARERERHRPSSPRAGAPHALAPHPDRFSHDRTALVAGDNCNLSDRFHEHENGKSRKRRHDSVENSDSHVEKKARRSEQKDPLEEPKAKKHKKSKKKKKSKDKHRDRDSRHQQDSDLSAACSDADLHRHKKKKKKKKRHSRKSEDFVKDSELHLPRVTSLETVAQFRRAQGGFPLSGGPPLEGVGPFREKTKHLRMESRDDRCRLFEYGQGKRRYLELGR
In short: (§1)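 HEK293T lysate (495 µg per sample, in Tris/CHAPS/IGEPAL buffer with protease inhibitors) was exposed in triplicate for 3 h to fragment at 200 µM or to vehicle, then to Biotin-Ahx-Ub-VS at 0.5 µM final for 1 h. Labelled DUBs were enriched on NeutrAvidin, digested with LysC and trypsin, and analysed by diaPASEF LC-MS/MS. Spectronaut label-free quantities were normalised to the global median, and values are average log2 ratios of fragment over vehicle from an unpaired t-test. Only proteins with ≥2 unique peptides were used.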

[2] = target: USP46 (UniProt P62068)
USP46, sequence (P62068 whole entry): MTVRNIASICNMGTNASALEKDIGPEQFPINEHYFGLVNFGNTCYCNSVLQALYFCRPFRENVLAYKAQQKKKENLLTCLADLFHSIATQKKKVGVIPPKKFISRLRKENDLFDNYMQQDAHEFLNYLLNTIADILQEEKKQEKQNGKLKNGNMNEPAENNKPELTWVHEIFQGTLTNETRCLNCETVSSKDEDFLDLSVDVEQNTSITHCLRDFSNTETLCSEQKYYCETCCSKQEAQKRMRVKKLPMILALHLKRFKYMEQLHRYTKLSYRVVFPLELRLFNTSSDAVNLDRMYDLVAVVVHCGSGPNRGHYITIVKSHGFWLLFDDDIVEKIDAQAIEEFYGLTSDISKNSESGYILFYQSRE
In short: as §1

[3] = target: T2, USP47 (UniProt Q96K76)
T2 sequence (whole entry): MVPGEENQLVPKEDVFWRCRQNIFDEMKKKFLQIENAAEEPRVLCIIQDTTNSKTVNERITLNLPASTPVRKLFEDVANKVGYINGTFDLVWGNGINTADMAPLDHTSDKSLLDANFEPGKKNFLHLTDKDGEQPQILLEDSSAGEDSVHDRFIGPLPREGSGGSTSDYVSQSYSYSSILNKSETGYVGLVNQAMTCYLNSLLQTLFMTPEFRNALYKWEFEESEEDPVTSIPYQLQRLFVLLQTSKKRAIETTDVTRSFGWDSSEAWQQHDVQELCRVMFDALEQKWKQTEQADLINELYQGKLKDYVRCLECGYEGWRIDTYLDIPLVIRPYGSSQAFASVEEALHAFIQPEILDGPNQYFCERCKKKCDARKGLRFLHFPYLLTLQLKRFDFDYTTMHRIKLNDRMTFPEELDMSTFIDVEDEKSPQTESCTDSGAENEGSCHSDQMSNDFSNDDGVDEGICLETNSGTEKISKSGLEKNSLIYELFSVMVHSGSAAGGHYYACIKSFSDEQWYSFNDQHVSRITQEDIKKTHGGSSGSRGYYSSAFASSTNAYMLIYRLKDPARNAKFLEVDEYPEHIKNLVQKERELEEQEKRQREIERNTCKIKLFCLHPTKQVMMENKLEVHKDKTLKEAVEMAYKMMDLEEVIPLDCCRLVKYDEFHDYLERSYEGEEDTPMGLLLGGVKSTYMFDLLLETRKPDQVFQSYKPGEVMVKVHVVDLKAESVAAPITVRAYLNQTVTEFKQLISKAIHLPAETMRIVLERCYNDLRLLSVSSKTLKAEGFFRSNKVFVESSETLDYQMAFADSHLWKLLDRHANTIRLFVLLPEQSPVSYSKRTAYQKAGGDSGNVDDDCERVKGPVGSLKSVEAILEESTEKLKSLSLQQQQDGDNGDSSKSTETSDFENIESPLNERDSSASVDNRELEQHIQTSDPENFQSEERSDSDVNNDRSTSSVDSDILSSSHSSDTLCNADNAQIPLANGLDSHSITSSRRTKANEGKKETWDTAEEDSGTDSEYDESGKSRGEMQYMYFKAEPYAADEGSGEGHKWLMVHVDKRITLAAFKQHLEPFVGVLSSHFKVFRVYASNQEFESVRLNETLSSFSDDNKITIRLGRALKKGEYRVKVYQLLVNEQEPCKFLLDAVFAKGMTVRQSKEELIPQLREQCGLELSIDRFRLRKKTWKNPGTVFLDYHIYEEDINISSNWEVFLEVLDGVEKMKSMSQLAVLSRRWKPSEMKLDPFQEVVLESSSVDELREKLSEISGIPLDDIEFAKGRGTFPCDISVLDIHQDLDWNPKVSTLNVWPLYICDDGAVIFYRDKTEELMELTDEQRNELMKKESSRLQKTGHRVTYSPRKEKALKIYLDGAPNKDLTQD
In short: as §1

[4] = target: T3, USP48 (UniProt Q86UV5)
T3 sequence (whole entry): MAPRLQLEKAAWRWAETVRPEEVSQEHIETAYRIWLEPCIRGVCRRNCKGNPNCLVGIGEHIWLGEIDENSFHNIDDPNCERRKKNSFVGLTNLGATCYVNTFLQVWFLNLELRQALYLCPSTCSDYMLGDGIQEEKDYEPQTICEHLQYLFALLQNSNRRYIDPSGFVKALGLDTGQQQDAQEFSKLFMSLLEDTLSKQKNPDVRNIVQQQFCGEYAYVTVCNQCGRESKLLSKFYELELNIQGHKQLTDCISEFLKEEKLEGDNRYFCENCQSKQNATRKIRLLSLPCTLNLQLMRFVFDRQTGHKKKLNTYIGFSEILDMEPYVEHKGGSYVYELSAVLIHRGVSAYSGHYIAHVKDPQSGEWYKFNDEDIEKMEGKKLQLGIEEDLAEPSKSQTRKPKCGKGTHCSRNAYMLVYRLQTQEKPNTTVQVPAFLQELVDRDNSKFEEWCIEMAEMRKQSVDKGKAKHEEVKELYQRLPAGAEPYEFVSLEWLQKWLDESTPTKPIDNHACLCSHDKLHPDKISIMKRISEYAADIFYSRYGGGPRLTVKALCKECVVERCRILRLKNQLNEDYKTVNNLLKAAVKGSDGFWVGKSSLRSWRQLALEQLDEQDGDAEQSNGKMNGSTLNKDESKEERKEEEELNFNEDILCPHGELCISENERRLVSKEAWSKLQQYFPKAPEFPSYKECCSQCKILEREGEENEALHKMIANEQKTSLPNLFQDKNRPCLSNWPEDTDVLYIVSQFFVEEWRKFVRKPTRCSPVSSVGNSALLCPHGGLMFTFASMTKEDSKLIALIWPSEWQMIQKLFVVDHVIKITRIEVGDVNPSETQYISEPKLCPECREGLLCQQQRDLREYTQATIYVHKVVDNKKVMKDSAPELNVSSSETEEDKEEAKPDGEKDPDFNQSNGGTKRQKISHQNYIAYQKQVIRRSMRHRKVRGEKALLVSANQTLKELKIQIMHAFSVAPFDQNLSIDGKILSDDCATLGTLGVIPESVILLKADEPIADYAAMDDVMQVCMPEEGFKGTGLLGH
In short: as §1

[5] = target: T4, USP5 (UniProt P45974)
T4 sequence (whole entry): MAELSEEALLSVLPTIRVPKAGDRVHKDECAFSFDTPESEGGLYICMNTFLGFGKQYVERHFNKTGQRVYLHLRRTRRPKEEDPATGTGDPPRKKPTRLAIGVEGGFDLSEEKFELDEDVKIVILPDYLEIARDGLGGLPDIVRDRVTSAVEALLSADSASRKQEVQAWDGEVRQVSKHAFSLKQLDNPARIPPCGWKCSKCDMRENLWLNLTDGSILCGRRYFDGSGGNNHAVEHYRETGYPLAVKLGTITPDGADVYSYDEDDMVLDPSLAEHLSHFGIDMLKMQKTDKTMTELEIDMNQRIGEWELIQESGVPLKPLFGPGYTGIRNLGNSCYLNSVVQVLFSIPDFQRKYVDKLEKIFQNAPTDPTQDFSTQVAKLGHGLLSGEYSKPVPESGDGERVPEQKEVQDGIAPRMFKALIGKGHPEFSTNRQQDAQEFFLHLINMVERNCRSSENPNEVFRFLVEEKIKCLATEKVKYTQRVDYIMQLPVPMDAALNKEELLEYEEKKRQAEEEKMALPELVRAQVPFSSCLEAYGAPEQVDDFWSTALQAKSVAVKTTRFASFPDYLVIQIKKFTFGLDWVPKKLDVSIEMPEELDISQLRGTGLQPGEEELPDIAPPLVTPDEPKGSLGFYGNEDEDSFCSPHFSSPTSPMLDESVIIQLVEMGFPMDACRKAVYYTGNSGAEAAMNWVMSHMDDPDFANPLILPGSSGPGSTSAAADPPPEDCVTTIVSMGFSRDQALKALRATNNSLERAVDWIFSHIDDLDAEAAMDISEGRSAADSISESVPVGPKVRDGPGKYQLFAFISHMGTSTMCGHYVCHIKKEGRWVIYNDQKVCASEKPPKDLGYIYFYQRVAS
In short: as §1

[6] = target: USP54 (UniProt Q70EL1)
USP54, sequence (Q70EL1 whole entry): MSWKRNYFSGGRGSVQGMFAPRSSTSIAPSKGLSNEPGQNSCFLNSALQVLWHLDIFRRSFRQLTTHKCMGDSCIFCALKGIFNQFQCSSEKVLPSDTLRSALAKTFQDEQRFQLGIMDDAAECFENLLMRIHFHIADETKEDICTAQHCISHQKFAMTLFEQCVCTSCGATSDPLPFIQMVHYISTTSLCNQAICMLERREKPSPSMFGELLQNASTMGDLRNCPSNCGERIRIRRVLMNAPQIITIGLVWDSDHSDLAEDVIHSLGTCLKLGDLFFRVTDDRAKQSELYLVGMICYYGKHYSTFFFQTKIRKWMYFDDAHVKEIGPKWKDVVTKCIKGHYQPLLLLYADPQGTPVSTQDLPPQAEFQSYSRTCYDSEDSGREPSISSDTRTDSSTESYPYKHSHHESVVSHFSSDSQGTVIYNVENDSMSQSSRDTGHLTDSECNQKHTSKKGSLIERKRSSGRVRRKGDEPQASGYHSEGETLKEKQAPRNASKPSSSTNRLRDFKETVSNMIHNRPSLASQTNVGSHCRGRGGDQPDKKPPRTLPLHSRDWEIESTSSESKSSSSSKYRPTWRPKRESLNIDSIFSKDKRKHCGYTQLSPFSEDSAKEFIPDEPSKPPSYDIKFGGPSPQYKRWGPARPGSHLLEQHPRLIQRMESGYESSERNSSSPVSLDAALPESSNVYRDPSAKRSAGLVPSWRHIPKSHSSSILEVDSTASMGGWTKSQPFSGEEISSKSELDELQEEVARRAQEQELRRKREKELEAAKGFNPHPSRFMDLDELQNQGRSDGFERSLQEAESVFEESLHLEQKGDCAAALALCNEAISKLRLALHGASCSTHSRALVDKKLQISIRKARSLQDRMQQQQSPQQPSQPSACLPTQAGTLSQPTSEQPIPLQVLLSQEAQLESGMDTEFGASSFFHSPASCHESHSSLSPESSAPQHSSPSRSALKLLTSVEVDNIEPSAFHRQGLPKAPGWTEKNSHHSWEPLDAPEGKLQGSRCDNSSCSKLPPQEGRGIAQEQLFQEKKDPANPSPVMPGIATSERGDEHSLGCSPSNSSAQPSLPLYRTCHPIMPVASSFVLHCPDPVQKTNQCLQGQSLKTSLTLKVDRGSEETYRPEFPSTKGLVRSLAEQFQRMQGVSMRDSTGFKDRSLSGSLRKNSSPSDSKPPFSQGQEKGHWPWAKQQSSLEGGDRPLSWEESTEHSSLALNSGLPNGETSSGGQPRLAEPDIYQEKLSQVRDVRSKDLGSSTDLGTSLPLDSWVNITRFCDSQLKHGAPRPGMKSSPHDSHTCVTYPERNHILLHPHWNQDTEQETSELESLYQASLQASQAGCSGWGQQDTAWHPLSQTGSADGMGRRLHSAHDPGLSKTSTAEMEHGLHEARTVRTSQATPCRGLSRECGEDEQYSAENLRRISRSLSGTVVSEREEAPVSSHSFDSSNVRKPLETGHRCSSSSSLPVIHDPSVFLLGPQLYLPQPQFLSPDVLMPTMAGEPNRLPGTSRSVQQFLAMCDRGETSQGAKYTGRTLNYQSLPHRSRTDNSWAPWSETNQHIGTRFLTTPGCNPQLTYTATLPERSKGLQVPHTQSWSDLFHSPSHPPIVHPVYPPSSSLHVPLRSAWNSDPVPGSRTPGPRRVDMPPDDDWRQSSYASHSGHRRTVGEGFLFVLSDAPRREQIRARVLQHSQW
In short: as §1

[7] = target: USP7 (UniProt Q93009)
USP7, sequence (Q93009 whole entry, looked up): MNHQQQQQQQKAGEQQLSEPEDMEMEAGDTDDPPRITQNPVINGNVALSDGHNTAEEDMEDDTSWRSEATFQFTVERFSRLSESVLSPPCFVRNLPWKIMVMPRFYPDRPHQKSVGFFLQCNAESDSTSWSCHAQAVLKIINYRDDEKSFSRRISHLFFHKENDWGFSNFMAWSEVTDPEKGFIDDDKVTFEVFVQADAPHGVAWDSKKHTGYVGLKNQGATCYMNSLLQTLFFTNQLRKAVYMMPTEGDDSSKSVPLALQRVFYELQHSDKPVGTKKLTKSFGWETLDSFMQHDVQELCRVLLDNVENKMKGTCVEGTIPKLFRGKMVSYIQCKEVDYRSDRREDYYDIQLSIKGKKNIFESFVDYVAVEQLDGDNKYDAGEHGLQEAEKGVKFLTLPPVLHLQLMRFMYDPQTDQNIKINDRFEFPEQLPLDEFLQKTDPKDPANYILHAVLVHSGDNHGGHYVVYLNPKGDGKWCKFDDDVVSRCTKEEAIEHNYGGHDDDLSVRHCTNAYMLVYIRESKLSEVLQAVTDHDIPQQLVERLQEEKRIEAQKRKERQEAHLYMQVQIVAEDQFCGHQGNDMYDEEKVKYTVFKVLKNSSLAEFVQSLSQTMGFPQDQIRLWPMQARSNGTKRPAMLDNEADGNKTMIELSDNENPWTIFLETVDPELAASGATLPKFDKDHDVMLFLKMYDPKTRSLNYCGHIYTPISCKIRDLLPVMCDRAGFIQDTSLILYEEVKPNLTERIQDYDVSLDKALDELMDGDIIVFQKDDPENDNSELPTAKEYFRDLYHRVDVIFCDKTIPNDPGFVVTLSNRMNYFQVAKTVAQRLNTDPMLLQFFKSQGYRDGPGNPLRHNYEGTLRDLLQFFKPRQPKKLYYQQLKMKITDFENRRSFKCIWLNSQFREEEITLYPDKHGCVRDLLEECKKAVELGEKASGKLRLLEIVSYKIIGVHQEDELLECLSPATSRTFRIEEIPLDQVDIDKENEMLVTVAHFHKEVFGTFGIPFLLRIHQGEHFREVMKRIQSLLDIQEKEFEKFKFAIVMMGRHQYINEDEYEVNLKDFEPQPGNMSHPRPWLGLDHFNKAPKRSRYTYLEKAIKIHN
In short: as §1

[8] = target: T5, USP8 (UniProt P40818)
T5 sequence (whole entry): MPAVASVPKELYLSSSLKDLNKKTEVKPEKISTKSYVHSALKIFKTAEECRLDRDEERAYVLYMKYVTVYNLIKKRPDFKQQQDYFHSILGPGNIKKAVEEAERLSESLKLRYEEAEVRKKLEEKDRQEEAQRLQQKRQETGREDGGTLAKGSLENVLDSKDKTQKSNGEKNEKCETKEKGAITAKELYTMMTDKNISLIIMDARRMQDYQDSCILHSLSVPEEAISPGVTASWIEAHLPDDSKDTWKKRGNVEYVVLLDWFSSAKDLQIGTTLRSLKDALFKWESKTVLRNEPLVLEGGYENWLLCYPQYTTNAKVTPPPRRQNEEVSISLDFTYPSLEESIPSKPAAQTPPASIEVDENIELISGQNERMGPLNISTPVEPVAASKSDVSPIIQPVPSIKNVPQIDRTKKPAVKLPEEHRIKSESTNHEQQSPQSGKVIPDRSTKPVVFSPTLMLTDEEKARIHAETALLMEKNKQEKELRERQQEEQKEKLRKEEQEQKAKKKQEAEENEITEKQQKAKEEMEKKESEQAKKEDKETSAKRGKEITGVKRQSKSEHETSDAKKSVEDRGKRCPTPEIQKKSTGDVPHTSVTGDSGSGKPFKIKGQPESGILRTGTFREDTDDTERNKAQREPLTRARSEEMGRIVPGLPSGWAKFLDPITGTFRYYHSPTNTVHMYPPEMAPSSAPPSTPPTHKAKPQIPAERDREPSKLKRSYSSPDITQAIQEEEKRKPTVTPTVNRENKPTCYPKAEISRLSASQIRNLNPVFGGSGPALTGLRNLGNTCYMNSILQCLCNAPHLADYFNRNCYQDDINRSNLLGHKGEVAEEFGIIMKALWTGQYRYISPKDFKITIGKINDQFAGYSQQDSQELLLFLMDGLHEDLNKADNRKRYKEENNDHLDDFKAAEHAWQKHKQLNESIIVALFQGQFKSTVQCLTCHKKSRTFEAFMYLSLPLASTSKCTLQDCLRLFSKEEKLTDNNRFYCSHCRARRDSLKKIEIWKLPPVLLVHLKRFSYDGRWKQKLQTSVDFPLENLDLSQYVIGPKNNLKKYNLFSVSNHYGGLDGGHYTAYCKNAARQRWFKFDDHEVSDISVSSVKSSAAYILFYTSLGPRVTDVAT
In short: as §1

[9] = target: USP9X (UniProt Q93008)
In short: as §1

[10] = target: UniProt O00487
UniProt O00487, sequence (O00487 whole entry): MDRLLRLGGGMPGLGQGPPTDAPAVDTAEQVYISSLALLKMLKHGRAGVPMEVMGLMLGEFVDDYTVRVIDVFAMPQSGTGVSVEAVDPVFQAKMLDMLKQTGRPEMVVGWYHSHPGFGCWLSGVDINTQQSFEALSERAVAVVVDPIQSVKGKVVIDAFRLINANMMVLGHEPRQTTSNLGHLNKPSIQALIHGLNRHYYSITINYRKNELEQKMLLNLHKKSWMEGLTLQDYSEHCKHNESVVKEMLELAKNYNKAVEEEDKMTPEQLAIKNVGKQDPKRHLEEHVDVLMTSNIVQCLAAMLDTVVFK
In short: as §1

Measured: log2 ratio of Biotin-Ahx-Ub-VS probe labelling

C[C@H]1CN(C(=O)CCl)CCN1C(=O)c1cnn(C)c1.Cl
inactive: [1] 0.109 | [2] -0.0724 | [3] -0.522 | [4] -0.436 | [5] 0.184 | [6] -0.0291 | [7] -0.353 | [8] -0.184 | [9] -0.221 | [10] -0.129

Cc1nc(CNC(=O)CCl)c2ccccn12.Cl
inactive: [1] 0.298 | [2] 0.0871 | [3] -0.0462 | [4] 0.164 | [5] 0.133 | [6] -0.0547 | [7] -0.157 | [8] -0.312 | [9] -0.222 | [10] 0.0442

O=C(CCl)N1CCCCC12CCOCC2
inactive: [1] -0.368 | [2] -0.278 | [3] -0.146 | [4] -0.525 | [5] -0.258 | [6] 0.442 | [7] -0.511 | [8] -0.237 | [9] -0.584 | [10] -0.282
